# From PubChem BioAssay AID2289 (National Center for Advancing Translational Sciences (NCATS), 2010)
# In all, about 340,000 compounds went through this assay and about 3,300 (0.97%) were called active. Roughly 9% stayed inconclusive and do not appear here. Calls come from the whole dose curve; as a rule, active = well fitted inhibition curve with a large enough effect; inconclusive = small, poorly fitted or top-dose-only effect, or effect the other way; inactive = flat fitted curve, though single readings scatter. Some of the results follow.
# Test: qHTS Assay for Modulators of miRNAs and/or Inhibitors of miR-21; note: nearly all actives have a fitted effect of over 55% in size
# Details: HeLa miR-21-FLuc reporter, luciferase luminescence, 48 h; actives lower the signal
# How it was run: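 HeLa cells endogenously expressing miR-21, stably carrying CMV-driven firefly luciferase with a downstream miR-21 binding site, 2000 cells/well. Titrations up to approximately 40 uM, 48 hours; luciferase luminescence read.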
# Potency is the fitted concentration of half-maximal effect.
row,SMILES,Potency
1,Clc1ccc2oc(-c3ccccc3)cc(=NCCCN3CCOCC3)c2c1,4.14 µM (active)
2,COc1ccc(/C(C)=N/NC(=O)c2ccccc2N)cc1,18.5 µM (active)
3,CN1CCN(/N=C/c2ccc(Br)cc2)CC1,14.7 µM (active)
4,Cc1ccc2c(C)c(C(=O)N(C)C(C)c3ccon3)oc2c1C (stereo not drawn),16.5 µM (active)
5,Cc1cc(N/C=C/C(=O)c2ccccc2)ccc1Br,0.369 µM (active)
6,COc1ccc2c(c1)CC/C(=C\c1ccc(C)o1)C2=O,2.93 µM (active)
7,Brc1ccc(-c2nnc(Cc3ccccc3)o2)cc1,13.1 µM (active)
8,Cc1nc(SCc2ccccc2)nc2c1CCC2,5.85 µM (active)
9,Cc1ccc(C(=O)O/N=C(\N)c2cccnc2)cc1[N+](=O)[O-],7.36 µM (active)
10,Cc1ccc(-c2cc(=O)c3cc(Cl)ccc3[nH]2)cc1,0.369 µM (active)
11,Fc1cccc(CSc2ccc(-c3ccco3)nn2)c1,16.5 µM (active)
12,N#Cc1ccccc1CSc1nnc(-c2ccc(Br)cc2)o1,0.414 µM (active)
13,CCc1ccc(C(=O)Nc2ccc3nc(C)ccc3c2)cc1,3.29 µM (active)
14,CC(C)c1ccc(CNc2n[nH]c(-c3ccco3)n2)cc1,2.07 µM (active)
15,O=C(/C=C\Nc1ccc(Br)cc1)c1cccnc1,1.31 µM (active)
16,CCc1ccc(C(=O)N/N=C(\C)c2ccncc2)s1,20.7 µM (active)
17,Cc1ccc(Nc2nc(N)nc(CSc3nnc(C)s3)n2)cc1,7.36 µM (active)
18,C#CCNC(=O)/C=C/c1ccc(C)cc1,8.26 µM (active)
19,COc1cccc(-n2cnc3sc(C)c(C)c3c2=O)c1,11.7 µM (active)
20,NC(=O)c1cnn(-c2ccc3ccccc3c2)c1N,16.5 µM (active)
21,Fc1cccc(Cl)c1CSc1nnc(-c2ccncc2)o1,14.7 µM (active)
22,S=C1c2ccccc2CN1c1ccccc1,9.27 µM (active)
23,O=C(O)C(=O)/C(=C\c1ccsc1)c1ccc2ccccc2n1,1.47 µM (active)
24,O=C(O)c1cc(N/N=C/c2ccc(OCc3ccccc3)cc2)ccc1Cl,1.17 µM (active)
25,O=c1oc2ccccc2cc1NCc1ccccc1O,10.4 µM (active)
26,COc1ccc(C(=O)NC2=Nc3ccccc3N=C(C)C2c2ccccc2)cc1 (stereo not drawn),13.1 µM (active)
27,O=C(O)c1cc(N/N=C/c2cccc3ccccc23)ccc1Cl,3.29 µM (active)

row,SMILES,Potency
1,Cc1ccc(SCC(=O)N2CCc3ccccc32)cc1,14.7 µM (active)
2,Cc1ccc(OCCCSc2ncccn2)cc1C,14.7 µM (active)
3,CC1CCC(NC(=O)CNC(=O)c2cccs2)CC1 (stereo not drawn),3.29 µM (active)
4,COc1ccc(/C=N/Nc2ccc(C(=O)O)cc2)cc1Br,0.104 µM (active)
5,CC/C(=N\NC(=O)c1c[nH]c2ccccc12)c1cccs1,2.93 µM (active)
6,C/C(=N\Nc1ccccc1C(=O)O)c1ccncc1,8.26 µM (active)
7,CC(C)Sc1ncnc2c1cnn2-c1ccccc1,2.61 µM (active)
8,Cc1nc(C)c(-c2ccc(SCc3ccccc3F)nn2)s1,14.7 µM (active)
9,CCCCC12CN3CCN(CC(C3)/C1=N\NC(=O)c1ccccc1N)C2,9.27 µM (active)
10,Cc1cc(C=C2C(=O)c3ccccc3C2=O)c(C)n1-c1cccc(C(=O)O)c1,11.7 µM (active)
11,CC1CCN(C(=S)NCCc2ccccc2)CC1,2.93 µM (active)
12,O=C(Nc1ncc(Cc2cccc(Cl)c2)s1)C1CCCO1 (stereo not drawn),7.36 µM (active)
13,CCS(=O)(=O)c1ccc2oc(Nc3ccccc3Cl)nc2c1,1.85 µM (active)
14,O=C1C[C@H]2[C@H](CO)[C@@H](OC(=O)c3ccc(-c4ccccc4)cc3)C[C@H]2O1,7.36 µM (active)
15,CCn1c(C)cc(/C=C2/SC(=O)N(C(C)C(=O)OC)C2=O)c1C (stereo not drawn),2.07 µM (active)
16,CCCC(=O)N(CCN1CCOCC1)c1nc2cc(C)c(C)cc2s1,2.33 µM (active)
17,CC(=O)c1ccc(NC(=O)CSc2nnc(NC(=O)Nc3ccccc3)s2)cc1,7.36 µM (active)
18,Cn1c2ccccc2c(=O)c2ccc(-c3ccc4c(c3)OCO4)cc21,1.04 µM (active)
19,O=C(Nc1ccccc1F)C(=O)Nc1cccc2ccccc12,3.29 µM (active)
20,CN1/C(=C\C(=O)c2cccc([N+](=O)[O-])c2)Sc2ccccc21,0.329 µM (active)
21,COc1ccc(Cn2c(SCC#N)nc3ccc(N4CCOCC4)cc3c2=O)cc1,6.56 µM (active)
22,Cc1cc(C(=O)Nc2ccc3ccccc3c2)oc1C,0.293 µM (active)
23,CN(C)CCNC(=O)c1cc2c(s1)-c1ccccc1OC2,13.1 µM (active)
24,CC(=O)N=C(N)Sc1nc2ccccc2[nH]1,2.33 µM (active)
25,O=C(NCCc1ccccc1)Nc1ccc(Cl)cc1,1.65 µM (active)
26,CCCCNC(=O)c1cc(-c2ccc(F)cc2)on1,3.29 µM (active)
